This is one part of the list. Calls of active or inactive are those of the source.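 Rule for the calls: active = mean inhibition across replicates above a set limit taken from the earlier primary screen (cut at about 11% in these data); inactive = the rest.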
What follows are molecules tested against RNA-editing ligase 1, mitochondrial (Trypanosoma brucei brucei) (UniProt P86926) (assay: TbREL1 RNA ligase inhibitors, confirmation, biochemical, FRET fluorescence, triplicate (AID 1117282;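 note: 0% = REL1 with substrate and DMSO and 100% = REL1 plus control inhibitor NSC42067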)). Conditions: TbREL1 RNA ligation, at 9.66 µM, stronger effect = higher value.
RNA-editing ligase 1, mitochondrial (Trypanosoma brucei brucei), sequence (P86926 whole entry, looked up): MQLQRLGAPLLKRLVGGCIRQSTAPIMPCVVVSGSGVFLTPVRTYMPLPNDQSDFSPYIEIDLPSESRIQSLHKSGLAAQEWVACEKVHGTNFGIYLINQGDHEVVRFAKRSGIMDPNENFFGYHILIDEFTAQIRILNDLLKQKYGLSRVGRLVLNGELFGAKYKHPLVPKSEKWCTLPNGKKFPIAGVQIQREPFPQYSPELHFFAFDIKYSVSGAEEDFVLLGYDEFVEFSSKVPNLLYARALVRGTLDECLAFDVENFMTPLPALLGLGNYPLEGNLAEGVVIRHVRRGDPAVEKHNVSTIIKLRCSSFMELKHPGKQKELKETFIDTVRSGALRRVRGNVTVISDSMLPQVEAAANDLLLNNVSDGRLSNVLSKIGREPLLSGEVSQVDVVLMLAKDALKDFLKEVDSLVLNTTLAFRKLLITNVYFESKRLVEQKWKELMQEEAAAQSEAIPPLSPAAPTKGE
For `COc1cc(NC(=O)CCS(=O)(=O)c2ccc3c(c2)oc(=O)n3C)cc(OC)c1`, the inhibition was 2.33% (inactive).
For `CC1(C)CC(N2CCN(C(c3ccccc3)c3ccccc3)CC2)=CC(=[N+]2CCCCC2)C1`, the inhibition was 16.7% (active).
For `O=C(NCc1ccccc1)[C@@H]1CSC2c3ccccc3C(=O)N21` (some centres undefined), the inhibition was 3.84% (inactive).
In the case of `CNc1nc(Nc2ccc(C)c(Cl)c2)nc(N)c1[N+](=O)[O-]`, the inhibition is reported as 9.65% (inactive).
In the case of `COc1ccc(C(C(=O)Nc2c(C)cccc2C)N2CCN(c3ccc(C)cc3)CC2)cc1` (centres undefined), the inhibition is reported as -1.79% (inactive).
In the case of `Nc1ccc2nc3c(=O)[nH]c(=S)[nH]c3nc2c1`, the inhibition is reported as 14.2% (active).
For `CN1CCN(/N=C2/C(=O)Nc3ccc([N+](=O)[O-])cc32)CC1`, the inhibition was 3.63% (inactive).
`COc1c(O)cc2oc(-c3ccc(O)c(O)c3)cc(=O)c2c1O` was tested, and the inhibition was 12.7% (active).
`CC(C)Cn1c(N)c(C(=O)NCc2cccs2)c2nc3ccccc3nc21` was tested, and the inhibition was 6.35% (inactive).
In the case of `CC[C@@H](C)[C@@H]1CN([C@@H](C)CN2CCC[C@H]2CN2C(N)=NC[C@H]2C(C)C)C(=N)N1CCc1ccc(Cl)c(Cl)c1`, the inhibition is reported as 13.3% (active).
With `O=C(Nc1nc(-c2ccco2)c(-c2ccco2)s1)c1ccco1` the inhibition was 6.13% (inactive).
In the case of `C=CCn1c(=S)[nH]c2scc(-c3ccco3)c2c1=O`, the inhibition is reported as 13.8% (active).
With `CCCCCn1c(=O)[nH]c2cc(C(=O)NCCCN3CCCCC3C)ccc2c1=O` (centres undefined) the inhibition was 7.94% (inactive).
For `COC(=O)C1=C(C)N(Cc2cccc(C(F)(F)F)c2)C(=NCc2ccccc2)NC1c1ccccc1C(F)(F)F` (centres undefined), the inhibition was 21.2% (active).
`O=C(Nc1cccc(F)c1)NC1CCCCCCC1` was tested, and the inhibition was 4.12% (inactive).
For `COC(=O)C1=C(C)N(Cc2cccc(C(F)(F)F)c2)C(=NCc2cccc(C(F)(F)F)c2)NC1c1ccccc1C(F)(F)F` (centres undefined), the inhibition was 19.9% (active).
With `COCc1c(N)c(C)nc(Cl)c1C#N` the inhibition was 7.44% (inactive).
With `Cc1nnsc1C(=O)Nc1cccc(Cl)c1C` the inhibition was 2.09% (inactive).
In the case of `COc1cc(/C=C/C(=O)n2cnc3ccccc32)cc(OC)c1OC`, the inhibition is reported as 2.66% (inactive).

Reference: PubChem BioAssay AID1117282 (The Scripps Research Institute Molecular Screening Center, 2014)
